Cycloheximide cs: counter-screen for Shiga toxin inhibitors: cycloheximide protein synthesis inhibition; cell reporter, cycloheximide protein synthesis inhibition counterscreen; 300,000 compounds, 12% hits; AID 2314; max response, %; in the data active = max response mostly above about 13%, no sharp cut-off; inactive = mostly below about 14%; also: read at 38.3 µM for the half of the compounds with a filed dose; 0% is about no effect
Pf growth 96h: P. falciparum growth inhibition at 96 hours. P. falciparum luciferase reporter growth, 96 h. Potency, µM (doses to about 28.7 µM), for the others: at the highest dose activity change, negative = inhibition, actives largely listed as inhibitors. 320,000 compounds, 6.9% hits. AID 504834; also: potency is read from the fitted curve at half-maximal effect; % is scaled to controls: 0 for no effect and ±100 for the full control effect
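Compounds incubated with erythrocytes infected by luciferase-expressing P. falciparum (2% hematocrit, 0.05% parasitemia final) for 96 hours, 37 C in 5% CO2. Growth inhibition scored as decreased luciferase luminescence.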
Pf growth 48h: inhibits P. falciparum growth in the first generation, 48 h | P. falciparum luciferase growth in erythrocytes, 48 h | Potency, µM (highest dose often 28.7 µM), without a hit: top-dose activity change, negative = inhibition, usual class: inhibitors | 310,000 compounds, 5.9% hits | AID 504832; also: potency is read from the fitted curve at half-maximal effect; % is scaled to controls: 0 for no effect and ±100 for the full control effect
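Luminescence readout; reporter = integrated firefly luciferase in P. falciparum. RBC culture at 2% hematocrit, 0.1% parasitemia final, 37 C/5% CO2; decreased signal taken as growth inhibition.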
Shiga inhibitor: blocks Shiga toxin action in Vero cells; Vero cells, Shiga toxin protein synthesis inhibition reporter; inhibition, % at 38.7 µM; 290,000 compounds, 9.2% hits; in the data active = inhibition mostly above about 28%, no sharp cut-off; inactive = mostly below about 43%; also: 0% is about no effect
An asterisk follows results filed as active; ! = not active in a repeat; [ ] = dose if it differs, or a comment. Only some compounds are listed: those with a hit (about 21% of all), similar ones and a draw of the others. Unless noted, calls follow the shape of the dose curve; as a rule, active = well fitted inhibition curve with a large enough effect; inconclusive = small, poorly fitted or top-dose-only effect, or another doubt; inactive = no such curve, though single readings can be large or run the other way.

Screening COC(=O)[C@]1(C)CCC[C@@]2(C)C3CC[C@@]4(C)C[C@]3(CCC21)CC4=NO (stereo not given in full) returned Pf growth 96h inconclusive and Pf growth 48h -17%.
COc1cccc(/C(O)=C2/C(=O)C(=O)N(CCN3CCOCC3)C2c2cccs2)c1 (stereo not given) was read as Cycloheximide cs 23*, Pf growth 48h 21% and Shiga inhibitor 20.
Screening CC1CCN(CCCNC(=O)c2ccc(Cn3c(=S)[nH]c4ccc(Br)cc4c3=O)cc2)CC1 returned Cycloheximide cs -3, Pf growth 96h 16%, Pf growth 48h 13µM* and Shiga inhibitor -11.
For COc1ccc(-c2ccccc2C2C3C=CCCC3(C)C(=O)N2Cc2ccccc2)cc1 (stereo not given) the results were Cycloheximide cs 2 and Shiga inhibitor -2.
For FC(F)(F)c1ccnc(N2CCN(Cc3cnc(-c4ccccc4)[nH]3)CC2)c1 the results were Cycloheximide cs 63*, Pf growth 96h -1%, Pf growth 48h -11% and Shiga inhibitor 61*.
O=C(N/N=C/c1ccccc1O)C(=O)N1CCCCCC1 was read as Cycloheximide cs 20*, Pf growth 96h 15%, Pf growth 48h -16% and Shiga inhibitor 21.
`O=c1[nH]nc(CNc2ccc(OC(F)(F)F)cc2)c2ccccc12` gave Cycloheximide cs 21, Pf growth 96h 7%, Pf growth 48h -3% and Shiga inhibitor 28.
For c1ccc(-c2nnc(OCC3CCCO3)c3ccccc23)cc1 (stereo not given) the results were Cycloheximide cs -2, Pf growth 96h 72%, Pf growth 48h -3% and Shiga inhibitor -3.
`COc1ccc(-n2cnc3cc(C(=O)NCCN4CCOCC4)ccc32)cc1` gave Cycloheximide cs -7, Pf growth 96h 5%, Pf growth 48h inconclusive and Shiga inhibitor -13.
For COc1ccc(/C=C/C(=O)c2cc3c(cc2N)OCO3)cc1 the results were Cycloheximide cs 33*, Pf growth 96h inconclusive, Pf growth 48h 420% and Shiga inhibitor 80*.
CC(C)NC(=O)CSc1nnc(-c2ccc(S(=O)(=O)N3CCCC3)cc2)n1CC1CCCO1 (stereo not given) was read as Cycloheximide cs -2, Pf growth 96h -10%, Pf growth 48h 28% and Shiga inhibitor -11.
Screening CC(=O)N1CCC(N(CCN2CCOCC2)C(=S)Nc2c(C)cccc2C)CC1 returned Cycloheximide cs 1, Pf growth 96h 2%, Pf growth 48h 1% and Shiga inhibitor -7.
Screening COCCn1c(-c2ccco2)csc1=Nc1cccnc1 returned Cycloheximide cs -8, Pf growth 48h inconclusive and Shiga inhibitor -7.
For COc1cnc(-c2ccccn2)nc1Oc1ccc(Cl)c2ccccc12 the results were Cycloheximide cs -4, Pf growth 96h 6.6µM*, Pf growth 48h 2.1µM* and Shiga inhibitor -8.
Screening CCCCCc1nnc(NC(=O)C2COc3ccccc3O2)s1 (stereo not given) returned Cycloheximide cs 30*, Pf growth 96h 44%, Pf growth 48h 62% and Shiga inhibitor 39*.
For Cc1ccc(CN=c2c([N+](=O)[O-])nn(-c3cccc(C)c3)n2O)cc1 the results were Cycloheximide cs 25*, Pf growth 96h 77%, Pf growth 48h 70% and Shiga inhibitor 26.
For COc1ccc(C(=O)OCc2ccccc2F)cc1S(=O)(=O)N1CCCC1 the results were Pf growth 96h 13µM* and Pf growth 48h 9.3µM*.
For O=C(/C=C/c1ccccc1)Nc1ccc2c(c1)C(=O)NC2=O the results were Cycloheximide cs 19*, Pf growth 96h 0%, Pf growth 48h 0% and Shiga inhibitor 37.
Screening Cc1ccc(-n2c(=O)c3sccc3n(CC(=O)NC3CCCCC3)c2=O)cc1 returned Cycloheximide cs 12, Pf growth 96h -5%, Pf growth 48h -9% and Shiga inhibitor 112*.
`Cc1ccc2cccnc2c1N` gave Cycloheximide cs 17, Pf growth 96h -28%, Pf growth 48h 23% and Shiga inhibitor 13.
Screening CC(C)(C)c1cc(CN2CCN(CCO)CC2)cc(C(C)(C)C)c1O returned Cycloheximide cs -5, Pf growth 96h inconclusive, Pf growth 48h 4% and Shiga inhibitor -5.
For Cc1ccc(C(=O)NNC(=O)c2cc(OCC(F)(F)F)ccc2OCC(F)(F)F)cc1 the results were Cycloheximide cs 18, Pf growth 96h 76%, Pf growth 48h 6% and Shiga inhibitor -9.
`Cc1ccc(NC(=O)C[n+]2cc(-c3ccccc3)n3c2CCC3)c(C)c1` gave Cycloheximide cs -1, Pf growth 96h 5.2µM*, Pf growth 48h inconclusive and Shiga inhibitor -12.
For O=C(c1cccc(N2C(=O)C3CC=CCC3C2=O)c1)N1CCCc2ccccc21 (stereo not given) the results were Cycloheximide cs 36*, Pf growth 96h 0%, Pf growth 48h 11% and Shiga inhibitor 74*.
Cc1ccc(-n2ncc3c(=O)n(CC#N)cnc32)cc1C was read as Cycloheximide cs 65*, Pf growth 96h inconclusive, Pf growth 48h 51% and Shiga inhibitor 40.
`CC(C)C(=O)Nc1ccc(-c2ccc3nncn3n2)cc1` gave Cycloheximide cs 12, Pf growth 96h -24%, Pf growth 48h -19% and Shiga inhibitor 18.
For COc1ccc(NC(=O)CCl)cn1 the results were Cycloheximide cs -2, Pf growth 96h 10µM*, Pf growth 48h 8.3µM* and Shiga inhibitor 11.
O=c1nc2sc3ccccc3n2c(=O)n1-c1cccc(Cl)c1 was read as Cycloheximide cs 19, Pf growth 48h 92% and Shiga inhibitor 37.
For Cc1ccnc(NC(=O)Cc2ccc([N+](=O)[O-])cc2)c1 the results were Cycloheximide cs 19*, Pf growth 96h 15%, Pf growth 48h 17% and Shiga inhibitor 58.
Screening O=C(NCc1ccccn1)C(F)(F)C(F)(F)C(=O)NCc1ccccn1 returned Cycloheximide cs -4, Pf growth 96h 81%, Pf growth 48h 3% and Shiga inhibitor -7.
c1ccc(-c2nc3ccccc3s2)nc1 was read as Cycloheximide cs 61*, Pf growth 96h 335%, Pf growth 48h 273% and Shiga inhibitor 76*.
For COC(=O)CN(c1ccc(OC)cc1OC)S(=O)(=O)c1ccccc1[N+](=O)[O-] the results were Cycloheximide cs -3, Pf growth 96h 4%, Pf growth 48h 0% and Shiga inhibitor -5.
For CCOC(=O)C1CCN(S(=O)(=O)c2ccc(OC)c(OC)c2)CC1 the results were Cycloheximide cs 1, Pf growth 96h 3% and Shiga inhibitor 28.
Screening CCOC(=O)N1CCN(Cc2nc3c(c(=O)n(C)c(=O)n3C)n2Cc2cccc(C)c2)CC1 returned Cycloheximide cs -2, Pf growth 96h inconclusive and Shiga inhibitor -5.
Screening c1cnc2c(c1)ccc1cccnc12 returned Cycloheximide cs active!, Pf growth 96h 3.3µM*, Pf growth 48h 5.9µM* and Shiga inhibitor 29.
`N#C/C(=C\c1ccc(OCC(N)=O)cc1)c1ccccc1` gave Cycloheximide cs 39*, Pf growth 96h 12%, Pf growth 48h 88% and Shiga inhibitor 88*.
For O=C(CCc1c[nH]c2ccccc12)NC(Cc1ccccc1)C(=O)O (stereo not given) the results were Cycloheximide cs -1, Pf growth 96h 7%, Pf growth 48h 4% and Shiga inhibitor 24.

Bioassay records from PubChem BioAssay.
